Measured values reported in PubChem BioAssay AID1159580 (chemical genetic matrix, 2015).
Screen size: about 5,500 compounds; about 2,000 (36%) were called active. About 18% were inconclusive and are not listed. No stated cut-off is given here; in the data, active means normalized growth mostly below about 0.91 (no sharp cut-off); inconclusive means no clear call, values can overlap the other calls; inactive means mostly above about 0.92. The list shows a part of the results.

Assay: chemical genetic growth profiling, strain panel (AID 1159580);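 further: tested at 20 µM; growth read once vehicle control cultures reached saturation at 30 °C; 1 = growth at the plate median or of vehicle wells; lower values mean less growth of the strain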
Details: S. cerevisiae deletion strains, growth OD

Measured: normalized growth

COc1cc(S(C)=O)ccc1-c1nc2ncccc2[nH]1 (stereo not drawn)
inactive: locus YAL013W, strain DEP1, active compounds read low 1.01 | locus YAL021C, strain ccr4, active compounds read low 0.936 | locus YAL026C, strain drs2, active compounds read low 0.994 | locus YAL030W, strain snc1, active compounds read low 0.976 | locus YBL061C, strain skt5, active compounds read low 0.984 | locus YBR009C, strain hhf1, active compounds read low 0.956 | locus YBR021W, strain FUR4, active compounds read low 0.994 | locus YBR023C, strain chs3, active compounds read low 0.98 | locus YBR171W, strain sec66, active compounds read low 0.977 | locus YBR229C, strain ROT2, active compounds read low 1.01 | locus YBR231C, strain swc5, active compounds read low 1.01 | locus YBR279W, strain paf1, active compounds read low 0.981 | locus YCL011C, strain gbp2, active compounds read low 0.969 | locus YCL016C, strain dcc1, active compounds read low 0.959 | locus YCL029C, strain bik1, active compounds read low 0.985 | locus YCL061C, strain MRC1, active compounds read low 0.984 | locus YCL069W, strain vba3, active compounds read low 0.967 | locus YCR088W, strain abp1, active compounds read low 0.981 | locus YDL005C, strain med2, active compounds read low 0.966 | locus YDL035C, strain GPR1, active compounds read low 1 | locus YDL040C, strain nat1, active compounds read low 0.969 | locus YDL074C, strain BRE1, active compounds read low 1.04 | locus YDL101C, strain DUN1, active compounds read low 0.994 | locus YDL134C, strain PPH21, active compounds read low 1.01 | locus YDL185W, strain tfp1, active compounds read low 0.98 | locus YDL192W, strain arf1, active compounds read low 0.985 | locus YDR001C, strain nth1, active compounds read low 0.963 | locus YDR069C, strain doa4, active compounds read low 0.958 | locus YDR101C, strain arx1, active compounds read low 0.999 | locus YDR137W, strain rgp1, active compounds read low 0.973 | locus YDR150W, strain NUM1, active compounds read low 0.979 | locus YDR159W, strain sac3, active compounds read low 0.96 | locus YDR162C, strain NBP2, active compounds read low 1 | locus YDR195W, strain ref2 0.935 | locus YDR297W, strain sur2, active compounds read low 0.974 | locus YDR318W, strain mcm21, active compounds read low 0.997 | locus YDR334W, strain swr1, active compounds read low 0.97 | locus YDR335W, strain msn5, active compounds read low 0.96 | locus YDR388W, active compounds read low 0.996 | locus YDR392W, strain spt3, active compounds read low 0.848 | locus YDR502C, strain sam2, active compounds read low 0.984 | locus YEL003W, strain gim4, active compounds read low 0.98 | locus YEL037C, strain rad23, active compounds read low 0.975 | locus YEL061C, strain CIN8 (second series), active compounds read low 0.972 | locus YEL061C, strain CIN8, active compounds read low 1 | locus YER015W, strain faa2, active compounds read low 0.982 | locus YER016W, strain bim1, active compounds read low 0.978 | locus YER110C, active compounds read low 0.992 | locus YER111C, strain swi4, active compounds read low 0.972 | locus YER155C, strain BEM2 (second series), active compounds read low 0.994 | locus YER155C, strain BEM2, active compounds read low 0.978 | locus YER167W, strain BCK2, active compounds read low 1.01 | locus YFR010W, strain ubp6, active compounds read low 0.974 | locus YGL078C, strain dbp3, active compounds read low 0.993 | locus YGL086W, strain mad1, active compounds read low 0.995 | locus YGL167C, strain pmr1, active compounds read low 0.941 | locus YGL173C, strain kem1, active compounds read low 0.99 | locus YGL227W, strain vid30, active compounds read low 0.982 | locus YGL240W, strain doc1, active compounds read low 0.999 | locus YGL248W, strain PDE1, active compounds read low 0.995 | locus YGL253W, strain hxk2, active compounds read low 0.987 | locus YGR078C, strain PAC10, active compounds read low 1.02 | locus YGR135W, strain pre9, active compounds read low 0.983 | locus YGR229C, strain SMI1, active compounds read low 1.02 | locus YGR252W, strain gcn5, active compounds read low 1.01 | locus YHR013C, strain ard1, active compounds read low 0.929 | locus YHR027C, strain rpn1, active compounds read low 0.97 | locus YHR030C, strain SLT2, active compounds read low 0.984 | locus YHR079C, strain IRE1 (second series), active compounds read low 0.997 | locus YHR094C, strain hxt1, active compounds read low 0.99 | locus YHR129C, strain ARP1, active compounds read low 1 | locus YHR142W, strain chs7, active compounds read low 0.943 | locus YHR200W, strain rpn10, active compounds read low 0.991 | locus YIL066C, strain RNR3, active compounds read low 0.995 | locus YIL073C, strain SPO22, active compounds read low 0.943 | locus YIL125W, strain kgd1, active compounds read low 0.999 | locus YIR030C, strain dcg1, active compounds read low 0.988 | locus YJL092W, strain hpr5, active compounds read low 0.98 | locus YJL095W, strain BCK1 (second series), active compounds read low 0.972 | locus YJL095W, strain BCK1, active compounds read low 1.03 | locus YJL115W, strain asf1, active compounds read low 0.972 | locus YJL129C, strain trk1, active compounds read low 0.966 | locus YJL134W, strain LCB3, active compounds read low 1.01 | locus YJL154C, strain vps35, active compounds read low 0.972 | locus YJL164C, strain tpk1, active compounds read low 0.941 | locus YJL166W, strain qcr8, active compounds read low 0.984 | locus YJL168C, strain set2, active compounds read low 1 | locus YJL187C, strain SWE1 (second series), active compounds read low 0.989
